Experimental data as given in PubChem BioAssay AID1159580 (chemical genetic matrix, 2015).
Values joined by “and” are separate entries in the source; they are usually repeats but may differ in a detail not shown here. Equal values may be shown once. Screen size: about 5,500 compounds; about 2,000 (36%) were called active. Another 18% or so got no clear call; they are omitted. Cut-off read from the data, not from the text of the source: active = normalized growth mostly below about 0.91 (no sharp cut-off); inconclusive = no clear call, values can overlap the other calls; inactive = mostly above about 0.92. The list shows a part of the results.

Experiment: chemical genetic growth profiling, strain panel (AID 1159580);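 note: tested at 20 µM; growth read once vehicle control cultures reached saturation at 30 °C; 1 = growth at the plate median or of vehicle wells; lower values mean less growth of the strain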
Conditions: S. cerevisiae deletion strains, growth OD

Measured: normalized growth

C[C@](N)(Cc1ccc(O)c(O)c1)C(=O)O
inactive: locus YAL013W, strain DEP1, stronger effect = lower value 0.962 | locus YAL021C, strain ccr4, stronger effect = lower value 0.999 | locus YAL026C, strain drs2, stronger effect = lower value 0.968 | locus YAL030W, strain snc1, stronger effect = lower value 0.967 | locus YBL061C, strain skt5, stronger effect = lower value 0.971 | locus YBR009C, strain hhf1, stronger effect = lower value 0.964 | locus YBR021W, strain FUR4, stronger effect = lower value 1.03 | locus YBR023C, strain chs3, stronger effect = lower value 0.957 | locus YBR171W, strain sec66, stronger effect = lower value 0.951 | locus YBR229C, strain ROT2, stronger effect = lower value 0.951 | locus YBR231C, strain swc5, stronger effect = lower value 0.974 | locus YBR279W, strain paf1, stronger effect = lower value 0.96 | locus YCL011C, strain gbp2, stronger effect = lower value 0.912 | locus YCL016C, strain dcc1, stronger effect = lower value 0.92 | locus YCL029C, strain bik1, stronger effect = lower value 0.995 | locus YCL061C, strain MRC1, stronger effect = lower value 0.966 | locus YCL069W, strain vba3, stronger effect = lower value 0.982 | locus YCR088W, strain abp1, stronger effect = lower value 0.991 | locus YDL005C, strain med2, stronger effect = lower value 0.991 | locus YDL035C, strain GPR1, stronger effect = lower value 0.91 | locus YDL040C, strain nat1, stronger effect = lower value 0.989 | locus YDL074C, strain BRE1, stronger effect = lower value 1.01 | locus YDL101C, strain DUN1, stronger effect = lower value 0.987 | locus YDL134C, strain PPH21, stronger effect = lower value 0.974 | locus YDL185W, strain tfp1, stronger effect = lower value 0.988 | locus YDL192W, strain arf1, stronger effect = lower value 0.974 | locus YDR001C, strain nth1, stronger effect = lower value 0.971 | locus YDR069C, strain doa4, stronger effect = lower value 0.936 | locus YDR101C, strain arx1, stronger effect = lower value 1.01 | locus YDR137W, strain rgp1, stronger effect = lower value 0.945 | locus YDR150W, strain NUM1, stronger effect = lower value 0.943 | locus YDR159W, strain sac3, stronger effect = lower value 1 | locus YDR162C, strain NBP2, stronger effect = lower value 0.911 | locus YDR195W, strain ref2 0.984 | locus YDR297W, strain sur2, stronger effect = lower value 0.963 | locus YDR318W, strain mcm21, stronger effect = lower value 0.993 | locus YDR334W, strain swr1, stronger effect = lower value 0.92 | locus YDR335W, strain msn5, stronger effect = lower value 0.961 | locus YDR388W, stronger effect = lower value 1.01 | locus YDR392W, strain spt3, stronger effect = lower value 0.886 | locus YDR502C, strain sam2, stronger effect = lower value 1 | locus YEL003W, strain gim4, stronger effect = lower value 0.992 | locus YEL037C, strain rad23, stronger effect = lower value 0.977 | locus YEL061C, strain CIN8 (second series), stronger effect = lower value 0.977 | locus YEL061C, strain CIN8, stronger effect = lower value 0.978 | locus YER015W, strain faa2, stronger effect = lower value 0.965 | locus YER016W, strain bim1, stronger effect = lower value 0.987 | locus YER110C, stronger effect = lower value 0.971 | locus YER111C, strain swi4, stronger effect = lower value 0.995 | locus YER155C, strain BEM2 (second series), stronger effect = lower value 0.986 | locus YER155C, strain BEM2, stronger effect = lower value 1.02 | locus YER167W, strain BCK2, stronger effect = lower value 0.961 | locus YFR010W, strain ubp6, stronger effect = lower value 0.939 | locus YGL078C, strain dbp3, stronger effect = lower value 0.984 | locus YGL086W, strain mad1, stronger effect = lower value 0.958 | locus YGL167C, strain pmr1, stronger effect = lower value 0.954 | locus YGL173C, strain kem1, stronger effect = lower value 0.941 | locus YGL227W, strain vid30, stronger effect = lower value 0.979 | locus YGL240W, strain doc1, stronger effect = lower value 0.998 | locus YGL248W, strain PDE1, stronger effect = lower value 0.958 | locus YGL253W, strain hxk2, stronger effect = lower value 0.981 | locus YGR078C, strain PAC10, stronger effect = lower value 0.907 | locus YGR135W, strain pre9, stronger effect = lower value 0.973 | locus YGR229C, strain SMI1, stronger effect = lower value 0.917 | locus YGR252W, strain gcn5, stronger effect = lower value 0.908 | locus YHR013C, strain ard1, stronger effect = lower value 0.894 | locus YHR027C, strain rpn1, stronger effect = lower value 0.95 | locus YHR030C, strain SLT2, stronger effect = lower value 0.981 and 1.04 | locus YHR079C, strain IRE1 (second series), stronger effect = lower value 1 | locus YHR079C, strain IRE1, stronger effect = lower value 1.05 | locus YHR094C, strain hxt1, stronger effect = lower value 0.999 | locus YHR129C, strain ARP1, stronger effect = lower value 0.985 | locus YHR142W, strain chs7, stronger effect = lower value 0.913 | locus YHR200W, strain rpn10, stronger effect = lower value 0.981 | locus YIL066C, strain RNR3, stronger effect = lower value 0.882 | locus YIL073C, strain SPO22, stronger effect = lower value 0.793 | locus YIL125W, strain kgd1, stronger effect = lower value 0.99 | locus YIR030C, strain dcg1, stronger effect = lower value 0.987 | locus YJL092W, strain hpr5, stronger effect = lower value 0.966 | locus YJL095W, strain BCK1 (second series), stronger effect = lower value 0.965 | locus YJL095W, strain BCK1, stronger effect = lower value 1.02 | locus YJL115W, strain asf1, stronger effect = lower value 0.953 | locus YJL129C, strain trk1, stronger effect = lower value 0.973 | locus YJL134W, strain LCB3, stronger effect = lower value 0.976 | locus YJL154C, strain vps35, stronger effect = lower value 0.974 | locus YJL164C, strain tpk1, stronger effect = lower value 0.979 | locus YJL166W, strain qcr8, stronger effect = lower value 0.927 | locus YJL168C, strain set2, stronger effect = lower value 0.995 | locus YJL187C, strain SWE1 (second series), stronger effect = lower value 0.985 | locus YJL187C, strain SWE1, stronger effect = lower value 0.978 | locus YJR043C, strain POL32, stronger effect = lower value 0.967 | locus YJR066W, strain TOR1, stronger effect = lower value 0.99
